Laboratory results reported in the supplement of paper PMC11732987, “Enantioselective OTUD7B fragment discovery through chemoproteomics screening and high-throughput optimisation” (Communications Chemistry, 2025).

Assays:
Experiment in all cases: log2 ratio of Biotin-Ahx-Ub-VS probe labelling (fragment/DMSO); higher = less target engagement (more negative = stronger competition), active = hit call of the paper (q ≤ 0.05, log2 ratio ≤ -1)
Conditions in all cases: compound concentration: 200 uM; treatment time: 3 h
USP19 = biological target: T1, USP19 (UniProt O94966)
T1 sequence (whole entry): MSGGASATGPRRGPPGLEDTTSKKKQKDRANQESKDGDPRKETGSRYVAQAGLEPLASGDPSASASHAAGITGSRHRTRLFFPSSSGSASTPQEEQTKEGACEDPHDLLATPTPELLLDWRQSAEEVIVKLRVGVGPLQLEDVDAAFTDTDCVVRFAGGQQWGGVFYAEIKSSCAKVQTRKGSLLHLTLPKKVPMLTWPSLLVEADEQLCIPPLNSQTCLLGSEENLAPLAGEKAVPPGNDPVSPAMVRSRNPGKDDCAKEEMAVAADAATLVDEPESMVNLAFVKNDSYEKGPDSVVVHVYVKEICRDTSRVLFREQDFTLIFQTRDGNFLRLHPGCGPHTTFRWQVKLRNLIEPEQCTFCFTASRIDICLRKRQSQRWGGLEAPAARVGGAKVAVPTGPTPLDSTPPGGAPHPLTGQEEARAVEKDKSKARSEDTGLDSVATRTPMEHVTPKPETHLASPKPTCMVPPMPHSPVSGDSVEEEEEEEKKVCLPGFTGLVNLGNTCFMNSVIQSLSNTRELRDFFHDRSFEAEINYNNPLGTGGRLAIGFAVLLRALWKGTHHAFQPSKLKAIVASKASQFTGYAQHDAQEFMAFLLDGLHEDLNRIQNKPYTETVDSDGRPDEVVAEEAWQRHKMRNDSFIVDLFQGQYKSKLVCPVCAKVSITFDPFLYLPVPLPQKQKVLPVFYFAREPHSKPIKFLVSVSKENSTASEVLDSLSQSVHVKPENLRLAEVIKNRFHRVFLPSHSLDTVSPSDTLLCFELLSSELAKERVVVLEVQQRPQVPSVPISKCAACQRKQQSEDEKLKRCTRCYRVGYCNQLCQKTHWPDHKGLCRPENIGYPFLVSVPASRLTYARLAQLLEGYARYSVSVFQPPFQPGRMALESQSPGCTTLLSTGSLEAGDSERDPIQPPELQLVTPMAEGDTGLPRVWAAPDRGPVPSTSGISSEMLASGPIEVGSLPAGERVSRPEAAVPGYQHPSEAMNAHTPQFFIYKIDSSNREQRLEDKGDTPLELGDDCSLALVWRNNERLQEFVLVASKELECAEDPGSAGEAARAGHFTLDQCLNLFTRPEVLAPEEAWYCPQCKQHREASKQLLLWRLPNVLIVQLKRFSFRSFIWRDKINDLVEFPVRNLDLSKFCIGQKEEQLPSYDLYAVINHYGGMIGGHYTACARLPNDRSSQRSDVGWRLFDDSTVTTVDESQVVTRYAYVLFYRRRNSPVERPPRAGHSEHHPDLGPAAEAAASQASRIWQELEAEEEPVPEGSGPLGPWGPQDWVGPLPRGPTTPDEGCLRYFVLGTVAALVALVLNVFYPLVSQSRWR
Outline: (§1)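 Labelling with Biotin-Ahx-Ub-VS (0.5 µM final, 1 h) followed a 3 h triplicate treatment of HEK293T lysate (495 µg per sample, Tris/CHAPS/IGEPAL buffer with protease inhibitors) with fragment at 200 µM or vehicle. Labelled DUBs were NeutrAvidin-enriched, digested with LysC and trypsin, and run by diaPASEF LC-MS/MS. The values, average log2 fragment/vehicle ratios by unpaired t-test, come from global-median-normalised Spectronaut label-free quantities. Proteins with ≥2 unique peptides were used.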

USP22 = biological target: T2, USP22 (UniProt Q9UPT9)
T2 sequence (whole entry): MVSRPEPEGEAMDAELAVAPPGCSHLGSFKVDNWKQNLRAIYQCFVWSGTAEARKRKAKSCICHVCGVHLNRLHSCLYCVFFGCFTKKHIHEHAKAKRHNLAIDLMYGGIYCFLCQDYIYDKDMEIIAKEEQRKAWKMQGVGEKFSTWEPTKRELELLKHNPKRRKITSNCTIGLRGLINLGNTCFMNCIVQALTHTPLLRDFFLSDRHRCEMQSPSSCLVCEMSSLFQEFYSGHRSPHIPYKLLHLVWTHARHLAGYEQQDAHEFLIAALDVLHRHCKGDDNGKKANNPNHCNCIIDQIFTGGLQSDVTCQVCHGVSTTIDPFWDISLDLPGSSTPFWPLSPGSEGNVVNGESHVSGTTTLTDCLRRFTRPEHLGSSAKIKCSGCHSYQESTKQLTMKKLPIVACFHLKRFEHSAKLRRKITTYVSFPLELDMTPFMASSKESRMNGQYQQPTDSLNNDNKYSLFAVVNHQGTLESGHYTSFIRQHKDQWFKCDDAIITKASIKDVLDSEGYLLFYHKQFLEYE
Outline: as §1

USP24 = USP24 (UniProt Q9UPU5)
Chain of USP24 (Q9UPU5 whole entry): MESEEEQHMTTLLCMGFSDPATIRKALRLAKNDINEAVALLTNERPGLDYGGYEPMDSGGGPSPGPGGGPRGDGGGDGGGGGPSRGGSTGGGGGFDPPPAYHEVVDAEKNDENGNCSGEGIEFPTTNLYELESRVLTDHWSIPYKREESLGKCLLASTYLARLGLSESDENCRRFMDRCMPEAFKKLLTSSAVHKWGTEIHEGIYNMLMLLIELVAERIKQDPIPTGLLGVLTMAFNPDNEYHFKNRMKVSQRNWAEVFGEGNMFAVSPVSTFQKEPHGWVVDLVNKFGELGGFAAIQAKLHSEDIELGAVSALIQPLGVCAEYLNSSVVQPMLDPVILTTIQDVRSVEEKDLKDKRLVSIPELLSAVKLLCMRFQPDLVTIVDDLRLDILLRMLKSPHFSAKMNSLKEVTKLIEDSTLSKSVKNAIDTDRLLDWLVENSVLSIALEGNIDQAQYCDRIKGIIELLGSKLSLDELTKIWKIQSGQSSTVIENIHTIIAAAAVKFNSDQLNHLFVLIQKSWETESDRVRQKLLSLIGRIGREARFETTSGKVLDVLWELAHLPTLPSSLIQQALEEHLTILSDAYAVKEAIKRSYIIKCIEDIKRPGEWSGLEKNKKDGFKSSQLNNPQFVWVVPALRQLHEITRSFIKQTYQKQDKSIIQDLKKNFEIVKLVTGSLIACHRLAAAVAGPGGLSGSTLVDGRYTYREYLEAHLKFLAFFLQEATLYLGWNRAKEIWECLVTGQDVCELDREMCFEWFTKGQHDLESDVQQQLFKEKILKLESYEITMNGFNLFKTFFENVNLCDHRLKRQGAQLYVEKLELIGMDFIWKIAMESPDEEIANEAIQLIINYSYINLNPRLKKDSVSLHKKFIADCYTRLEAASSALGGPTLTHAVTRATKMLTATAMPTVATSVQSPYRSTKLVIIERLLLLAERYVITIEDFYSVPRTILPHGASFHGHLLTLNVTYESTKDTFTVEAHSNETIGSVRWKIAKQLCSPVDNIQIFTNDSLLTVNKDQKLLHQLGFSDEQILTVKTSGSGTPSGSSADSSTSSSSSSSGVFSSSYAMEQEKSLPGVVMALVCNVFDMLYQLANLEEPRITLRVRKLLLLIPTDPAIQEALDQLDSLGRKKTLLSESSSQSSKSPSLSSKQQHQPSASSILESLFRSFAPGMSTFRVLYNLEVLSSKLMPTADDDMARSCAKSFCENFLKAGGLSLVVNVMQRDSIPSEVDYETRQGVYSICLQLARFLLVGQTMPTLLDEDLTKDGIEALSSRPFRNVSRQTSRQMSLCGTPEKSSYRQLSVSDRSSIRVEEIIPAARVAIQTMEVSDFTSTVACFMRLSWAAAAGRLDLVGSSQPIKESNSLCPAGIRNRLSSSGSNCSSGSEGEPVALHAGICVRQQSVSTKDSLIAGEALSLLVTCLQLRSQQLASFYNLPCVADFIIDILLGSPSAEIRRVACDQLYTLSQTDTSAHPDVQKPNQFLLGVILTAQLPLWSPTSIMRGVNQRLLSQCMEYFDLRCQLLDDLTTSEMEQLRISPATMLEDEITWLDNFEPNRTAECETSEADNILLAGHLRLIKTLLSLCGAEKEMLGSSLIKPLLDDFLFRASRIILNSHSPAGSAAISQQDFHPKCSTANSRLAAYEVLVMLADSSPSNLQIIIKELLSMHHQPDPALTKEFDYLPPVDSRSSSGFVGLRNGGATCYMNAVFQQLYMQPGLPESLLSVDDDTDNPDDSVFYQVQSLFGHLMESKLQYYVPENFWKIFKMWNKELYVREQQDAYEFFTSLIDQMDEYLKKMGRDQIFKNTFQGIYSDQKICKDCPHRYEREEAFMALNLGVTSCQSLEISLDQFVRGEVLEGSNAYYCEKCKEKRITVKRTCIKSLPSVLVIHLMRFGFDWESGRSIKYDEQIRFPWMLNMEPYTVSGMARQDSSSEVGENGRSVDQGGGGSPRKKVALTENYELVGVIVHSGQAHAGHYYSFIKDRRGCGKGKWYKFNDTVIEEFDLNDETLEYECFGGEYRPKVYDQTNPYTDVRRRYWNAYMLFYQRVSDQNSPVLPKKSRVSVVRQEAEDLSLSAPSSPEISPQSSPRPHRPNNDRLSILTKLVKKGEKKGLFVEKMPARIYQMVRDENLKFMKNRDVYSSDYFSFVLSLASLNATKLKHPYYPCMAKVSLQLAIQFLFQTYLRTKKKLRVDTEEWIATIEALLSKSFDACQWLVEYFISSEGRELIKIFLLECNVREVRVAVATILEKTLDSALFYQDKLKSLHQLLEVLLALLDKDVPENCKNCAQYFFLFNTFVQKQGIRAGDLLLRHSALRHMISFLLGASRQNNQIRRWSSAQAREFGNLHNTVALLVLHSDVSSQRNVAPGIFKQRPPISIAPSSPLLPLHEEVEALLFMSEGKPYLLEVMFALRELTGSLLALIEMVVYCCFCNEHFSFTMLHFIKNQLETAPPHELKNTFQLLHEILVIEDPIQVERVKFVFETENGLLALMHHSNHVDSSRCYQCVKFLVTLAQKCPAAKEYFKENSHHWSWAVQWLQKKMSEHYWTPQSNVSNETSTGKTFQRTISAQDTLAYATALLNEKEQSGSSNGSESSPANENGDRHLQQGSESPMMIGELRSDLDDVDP
Outline: as §1

USP25 = biological target: T3, USP25 (UniProt Q9UHP3)
T3 sequence (whole entry): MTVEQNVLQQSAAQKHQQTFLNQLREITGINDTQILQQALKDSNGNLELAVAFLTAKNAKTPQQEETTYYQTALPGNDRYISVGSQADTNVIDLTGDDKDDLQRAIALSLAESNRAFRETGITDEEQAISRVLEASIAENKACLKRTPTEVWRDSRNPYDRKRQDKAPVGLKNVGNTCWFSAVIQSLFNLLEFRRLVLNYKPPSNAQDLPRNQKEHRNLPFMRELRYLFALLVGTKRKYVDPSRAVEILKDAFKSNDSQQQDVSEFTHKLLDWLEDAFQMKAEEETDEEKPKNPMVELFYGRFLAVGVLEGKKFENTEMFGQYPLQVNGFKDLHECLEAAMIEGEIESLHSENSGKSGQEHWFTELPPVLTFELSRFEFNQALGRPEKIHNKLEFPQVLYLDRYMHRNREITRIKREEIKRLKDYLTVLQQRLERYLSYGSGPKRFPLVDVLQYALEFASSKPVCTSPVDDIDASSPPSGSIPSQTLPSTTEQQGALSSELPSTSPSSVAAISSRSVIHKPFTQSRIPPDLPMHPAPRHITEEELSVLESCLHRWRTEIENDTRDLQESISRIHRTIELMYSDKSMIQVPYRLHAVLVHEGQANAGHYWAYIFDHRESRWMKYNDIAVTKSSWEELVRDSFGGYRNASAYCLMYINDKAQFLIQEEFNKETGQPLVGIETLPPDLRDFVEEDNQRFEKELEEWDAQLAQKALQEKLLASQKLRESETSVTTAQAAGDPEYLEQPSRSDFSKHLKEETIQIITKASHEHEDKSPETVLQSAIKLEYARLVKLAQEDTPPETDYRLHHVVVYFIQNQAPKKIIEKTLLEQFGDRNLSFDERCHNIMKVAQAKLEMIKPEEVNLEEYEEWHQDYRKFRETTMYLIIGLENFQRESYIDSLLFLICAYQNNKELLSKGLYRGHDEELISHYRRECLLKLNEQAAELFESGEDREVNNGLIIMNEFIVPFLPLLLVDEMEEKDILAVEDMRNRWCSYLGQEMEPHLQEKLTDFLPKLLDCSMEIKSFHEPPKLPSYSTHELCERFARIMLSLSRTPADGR
Outline: as §1

USP28 = biological target: T4, USP28 (UniProt Q96RU2)
T4 sequence (whole entry): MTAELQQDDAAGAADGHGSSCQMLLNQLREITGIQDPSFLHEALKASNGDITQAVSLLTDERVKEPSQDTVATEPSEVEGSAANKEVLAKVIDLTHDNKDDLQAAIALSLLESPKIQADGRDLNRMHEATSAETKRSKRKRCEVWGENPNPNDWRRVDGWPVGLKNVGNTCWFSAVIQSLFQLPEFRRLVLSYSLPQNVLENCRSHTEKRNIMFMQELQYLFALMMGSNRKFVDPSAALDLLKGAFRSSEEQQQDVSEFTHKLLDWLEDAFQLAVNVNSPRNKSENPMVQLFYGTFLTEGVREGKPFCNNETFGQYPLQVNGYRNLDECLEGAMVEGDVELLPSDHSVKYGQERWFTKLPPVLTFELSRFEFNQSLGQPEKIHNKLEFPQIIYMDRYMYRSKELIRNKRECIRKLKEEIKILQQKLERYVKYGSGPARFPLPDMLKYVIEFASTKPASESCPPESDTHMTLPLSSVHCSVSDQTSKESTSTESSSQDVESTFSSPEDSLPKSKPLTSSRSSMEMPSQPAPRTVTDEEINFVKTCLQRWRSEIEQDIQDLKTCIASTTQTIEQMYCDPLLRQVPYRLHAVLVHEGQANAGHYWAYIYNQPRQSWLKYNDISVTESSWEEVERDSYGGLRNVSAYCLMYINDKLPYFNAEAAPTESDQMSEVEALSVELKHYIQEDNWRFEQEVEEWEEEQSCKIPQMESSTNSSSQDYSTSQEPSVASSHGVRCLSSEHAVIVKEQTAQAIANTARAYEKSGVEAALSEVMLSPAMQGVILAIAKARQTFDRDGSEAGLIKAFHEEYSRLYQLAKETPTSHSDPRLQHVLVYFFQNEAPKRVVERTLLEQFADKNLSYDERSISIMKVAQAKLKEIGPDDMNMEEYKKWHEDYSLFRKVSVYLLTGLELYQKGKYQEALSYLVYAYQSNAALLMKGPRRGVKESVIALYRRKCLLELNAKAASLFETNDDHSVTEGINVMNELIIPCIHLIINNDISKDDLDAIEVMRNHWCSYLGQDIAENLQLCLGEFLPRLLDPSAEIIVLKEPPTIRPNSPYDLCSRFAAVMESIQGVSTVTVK
Outline: as §1

Measured: log2 ratio of Biotin-Ahx-Ub-VS probe labelling

CN(C)S(=O)(=O)c1ccccc1CNC(=O)CCl
inactive: USP19 0.0268 | USP22 -0.12 | USP24 -0.108 | USP25 -0.258 | USP28 -0.239
